A selection: hits, their analogues and other compounds. The true share with any hit is near 7.9%.
HCMV antiviral: human cytomegalovirus inhibition | HFF cells, HCMV-luciferase reporter, 72 h; active compounds read low | activity change, negative = inhibition, % at 57.5 µM | hit rate 4.5% among 410,000; in the data active = activity change below about -60%; inconclusive = no clear call, values can overlap the other calls; inactive = above about -39%
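Luciferase read-out from HCMV-luciferase-infected HFFs (MOI 1 PFU/cell) 72 h post infection at 37C; compounds added after 16 h cell attachment; activity normalized between buffer-only basal and Salinomycin (10uM) inhibitor controls.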
MARV entry inh: inhibitors of Marburg virus binding or cell entry; hit rate 1.8% among 300,000; Potency, µM (top dose mostly 37.8 µM), without a hit: at the highest dose activity change, negative = inhibition, most hits filed as inhibitors; Marburg virus pseudotyped entry inhibition, cell reporter; calls by dose curve; tested in HEK293 cells; also: potency is read from the fitted curve at half-maximal effect
HCV inh: inhibitors of hepatitis C virus infection. Potency, µM (doses to about 41.8 µM), inactives show at the top dose activity change, negative = inhibition, actives largely listed as inhibitors. hit rate 3.4% among 340,000. Huh7.5.1 HCVcc-Cre infection, luciferase reporter, 44 h; active = well fitted inhibition curve with a large enough effect; inconclusive = small, poorly fitted or top-dose-only effect, or another doubt; inactive = no such curve, though single readings can be large or run the other way; also: potency is read from the fitted curve at half-maximal effect
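1,000 cells/well; 4 h culture; + compound; + HCVcc-Cre (~0.5 moi); 44 h; luciferase substrate, RT 15 min; read 15 sec.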
FMDV antiviral: antivirals against foot and mouth disease virus; FMDV antiviral cell-based qHTS; Potency, µM (titrated, usually from 57.9 µM), for the others: at the highest dose activity change, negative = inhibition, actives largely listed as inhibitors; hit rate 1.2% among 410,000; calls by dose curve; tested in HEK293T cells; also: read-out not given here; potency is read from the fitted curve at half-maximal effect; nearly all actives have a fitted effect of over 45% in size
Lassa entry inh: inhibitors of Lassa virus binding or cell entry; AID 540256; Potency, µM (top dose mostly 37.9 µM), without a hit: at the top dose activity change, negative = inhibition, most hits filed as inhibitors; Lassa virus pseudotype entry inhibition, cell reporter; hit rate 1.2% among 300,000; calls by dose curve; tested in HEK293 cells; also: potency is read from the fitted curve at half-maximal effect; nearly all actives have a fitted effect of over 50% in size
An asterisk follows results filed as active; ? = inconclusive; / = not tested or not shown; [ ] = dose if it differs, or a comment. % is scaled to controls: 0 for no effect and ±100 for the full control effect.

SMILES | HCMV antiviral | MARV entry inh | HCV inh | FMDV antiviral | Lassa entry inh
Cc1sc2c3ccsc3ccc2[n+]1C | -18 | 11%[46.1 µM] | -3% | -8% | -10%
COc1cc(N=c2ssnc2Cl)c(OC)cc1Cl | -3 | 16µM* | ? | ? | ?
COc1ccc(N(C(=O)c2cccc(C)c2)S(=O)(=O)c2ccc3c(c2)n(C)c(=O)n3C)cc1 | 14 | -27%[46.1 µM] | / | 0.028µM* | ?
COc1ccc(C(=O)C[n+]2cccc(C)c2C)cc1[N+](=O)[O-] | 40 | 1%[46.1 µM] | 0% | -6% | -1%
COc1ccc(S(=O)(=O)N2CCN(C(=O)c3c(C)nn(-c4ccccc4)c3Cl)CC2)cc1 | 31 | 0% | -12% | ? | ?
COc1ccc(-c2cn3nc(N4CCC(C(=O)Nc5ccc(C)cc5)CC4)sc3n2)cc1 | 0 | / | / | 0% | 12%[46.1 µM]
Cc1nc2c3ccccc3nc(SCC(=O)c3ccc(Cl)cc3)n2n1 | -40 | -26% | 25µM* | ? | -10%
COc1ccc2c(c1)O[C@H](c1cccc(C(F)(F)F)c1)[C@@H](O)C2=O | / | -33%[14.2 µM] | / | / | /
O=C(NC1CCCC1)C(c1ccncc1)N(Cc1ccco1)C(=O)c1ccc(-c2ccccc2)[nH]1 (stereo not drawn) | 69 | 10µM* | -23% | 13% | /
CC(C)Cn1c(N)c(C(=O)COC(=O)c2cc(C3CC3)nc3ccccc23)c(=O)n(C)c1=O | 15 | -36% | ? | 32µM* | 21µM*
S=C(c1cn(CCOc2ccccc2)c2ccccc12)N1CCCC1 | 1 | ? | 11µM* | -18% | -23%
CN(C)c1ccc(/C=C(\C#N)c2nc(-c3ccc(Cl)c(Cl)c3)cs2)cc1 | 6 | / | / | -6% | 1%[46.1 µM]
Cc1cccc(NC(=O)CSC2=Nc3ccccc3C3=NC(CC(=O)NCc4cccs4)C(=O)N23)c1 (stereo not drawn) | 8 | -2%[46.1 µM] | / | -15% | 0%[46.1 µM]
O=[N+]([O-])c1cccc(/C=C/c2ccccn2)c1 | 49 | / | 13µM* | 32% | /
Cc1ccc(-c2nn3c(C)nnc3s2)cc1NCc1c(F)cccc1Cl | -76* | 9.2µM* | ? | / | ?
CCOc1ccc(Nc2c(S(=O)(=O)c3ccc(C)cc3)cnc3cc(OC)c(OC)cc23)cc1 | -12 | -22%[46.1 µM] | / | -11% | /
O=c1c(-c2ccc(Cl)cc2)nc2cnc(N3CCOCC3)nc2n1Cc1ccc(F)cc1 | / | / | / | -17% | /
COc1ccc(S(=O)(=O)N2CCC(c3nnc(-c4ccccc4C)o3)CC2)c(OC)c1 | -34 | -5%[46.1 µM] | / | -6% | -14%[46.1 µM]
CCOC(=O)c1c(CN(C)C)oc2cc(CN(C)C)c(O)c(CSc3ccccc3)c12 | -4 | 10µM* | -22% | -20% | -10%
Cc1cccc(NC(=O)CSCC(=O)Nc2ccccc2N2CCCCC2)c1 | -38 | 11µM* | ? | -18% | ?
Nc1ccc2cc(Br)ccc2c1 | -8 | 20%[46.1 µM] | -9% | ? | -6%
Cc1ccc(OCC(=O)Nc2ccc(OCc3cc(=O)n4ccsc4n3)cc2)cc1 | 7 | -3%[46.1 µM] | / | -19% | 6%[46.1 µM]
CSc1ccc(CCNC(=O)c2cc(C)nc3c2c(C)nn3-c2ccccc2)cc1 | 19 | / | / | 12% | -7%[46.1 µM]
c1cc(CNc2ccc3c(c2)OCO3)ccn1 | 31 | 0% | 12% | 23% | -4%
O=C(NCCc1ccccc1)c1ccc2c(c1)OCO2 | -79* | 1.3µM* | 7% | 7.9µM* | 1.1µM*
SMILES | HCMV antiviral | MARV entry inh | HCV inh | FMDV antiviral | Lassa entry inh
Cn1cc(C(=O)Nc2ccc(Cl)cc2)c(C(F)(F)F)n1 | ? | / | -8% | 10% | /
O=C(Nc1ccc(Cl)cc1)c1cccc(N2C(=O)C3C4CCC(C4)C3C2=O)c1 (stereo not drawn) | ? | ? | ? | 32µM* | ?
CSc1ccc(CCNC(=O)CCc2c(C)nc3c(c(C)nn3-c3ccc(C)c(C)c3)c2C)cc1 | 11 | 6%[46.1 µM] | / | -9% | 5%[46.1 µM]
Cc1ccc(S(=O)(=O)OCCc2ccccc2)cc1 | / | 5%[14.2 µM] | / | / | /
CC(C)(C)NC(=O)c1csc(C(O)c2ccc(C(C)(C)C)cc2)n1 (stereo not drawn) | -96* | / | / | / | /
Cn1c(NC(=O)c2ccccc2Br)cc(=O)n(C)c1=O | ? | / | -14% | -4% | /
COc1cc(NC(=S)NCCc2ccc(S(N)(=O)=O)cc2)c(OC)cc1Cl | -61* | / | -21% | 2% | /
Fc1ccccc1-c1nc(NCc2ccco2)c2ccccc2n1 | -81* | -25%[46.1 µM] | -25% | -29% | -20%
c1ccc(-c2ccc(C3=Nn4c(Cn5nnc6ccccc65)nnc4SC3)cc2)cc1 | -27 | ? | -65% | ? | 11µM*
Cc1cc(C)cc(Nc2nc3ccccc3nc2-n2nc(C)cc2C)c1 | 4 | 3%[46.1 µM] | / | -1% | 29%[46.1 µM]
S=C(Nc1ccccc1Cl)N1CCCC(c2ccccc2)=N1 | -25 | -23%[46.1 µM] | -84% | -9% | -14%
COc1ccc(CNn2c(-c3cccs3)nc3ccccc3c2=O)cc1OC | -70* | ? | ? | ? | ?
C=C(C)CSc1cc(C)nc2c(-c3ccccc3)c(C)nn12 | -85* | / | ? | -1% | /
COc1c(C)cc(C(=O)C2CCCN(C(=O)c3ccoc3)C2)cc1C (stereo not drawn) | -81* | 26%[46.1 µM] | 9% | 0% | -4%[46.1 µM]
CN=C1CC(SC)=C1c1ccc(C)cc1 | -19 | -23% | 12% | 32µM* | ?
COc1ccc(N2CC(NC(=O)/C=C\c3ccc(OC)c(OC)c3)CC2=O)cc1 (stereo not drawn) | 26 | / | / | -8% | 2%[46.1 µM]
CCCn1c2ccccc2c2cnn(CC(=O)NCCc3ccc(OCC)cc3)c(=O)c21 | -36 | / | / | -19% | -19%[46.1 µM]
COc1ccccc1N1CCN(c2ncc3c(n2)CCN(Cc2ccccc2F)C3)CC1 | 1 | / | / | -12% | 13%[46.1 µM]
Cc1nn(-c2ccccc2)c(Cl)c1C(=O)NNC(=O)c1ccccc1O | 62 | / | 10µM* | 38% | /
COC(=O)c1ccccc1NC(=O)c1nc(S(=O)(=O)Cc2cccc(C)c2)ncc1Cl | -60* | 2%[46.1 µM] | / | ? | 0%[46.1 µM]
Cc1cc(NC(=O)CCC(=O)NNC(=O)c2ccc(C(C)(C)C)cc2)no1 | -75* | ? | -7% | 24% | 3%
O=C(N[C@@H]1c2ccccc2C2(CCN(C(=O)c3cc4ccccc4oc3=O)CC2)[C@H]1O)c1cccnc1 | / | / | / | -4% | /
COc1cccc(Nc2ccccc2C(=O)O)c1 | -5 | 0%[46.1 µM] | 20% | 59% | ?
CCc1nc2ccccc2nc1N1CCN(S(=O)(=O)c2c(C)cc(Cl)cc2C)CC1 | -25 | / | -16% | -22% | /
Cc1cccc(NC(=O)C2CCN(S(=O)(=O)c3ccc4c(c3)CCCN4C(=O)C3CCC3)CC2)c1 | -28 | / | / | -22% | ?
CC(OCCN1CCCC1)(c1ccc(F)cc1)c1ccc(F)cc1 | -6 | ? | -16% | ? | 2µM*

Screens: PubChem, National Center for Advancing Translational Sciences (NCATS)
